In PubChem BioAssay AID525 (The Scripps Research Institute Molecular Screening Center, 2006):
The whole screen tested about 65,000 compounds, of which about 360 (0.55%) were called active.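 How the source made its calls: active means inhibition above the mean inhibition of all tested compounds plus 3 SD (cut at about 48% in these data); inactive means the rest.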 The full list was thinned out, with actives kept by preference.

Target: Steroidogenic factor 1 (Homo sapiens) (UniProt Q13285)
Assay: inhibitors of human SF-1, primary screen, cell-based, CHO-K1, Gal4-SF-1 LBD, luciferase luminescence (AID 525);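 further: 0% = SF-1 transfected cells with DMSO and 100% = mock-transfected cells lacking SF-1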
Conditions: CHO-K1 Gal4-SF-1 LBD luciferase reporter; at 10 µM; hits give high values

Steroidogenic factor 1 (Homo sapiens), sequence (Q13285 whole entry, looked up, the tested form may be a part): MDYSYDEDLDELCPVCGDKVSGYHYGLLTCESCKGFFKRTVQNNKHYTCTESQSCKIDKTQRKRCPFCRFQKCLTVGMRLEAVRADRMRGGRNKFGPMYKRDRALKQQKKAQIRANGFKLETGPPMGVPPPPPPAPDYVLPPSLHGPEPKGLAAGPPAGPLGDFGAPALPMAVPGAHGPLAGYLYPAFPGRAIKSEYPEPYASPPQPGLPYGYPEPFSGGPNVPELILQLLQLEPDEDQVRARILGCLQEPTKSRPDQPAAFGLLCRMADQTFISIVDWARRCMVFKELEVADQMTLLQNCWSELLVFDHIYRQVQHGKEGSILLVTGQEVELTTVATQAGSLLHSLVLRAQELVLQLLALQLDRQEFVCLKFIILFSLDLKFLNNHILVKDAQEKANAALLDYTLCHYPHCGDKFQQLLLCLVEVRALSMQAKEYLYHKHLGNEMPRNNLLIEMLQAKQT

inhibition, active:
COc1ccc(CC(=O)Nc2ccc(-c3nnc(-c4ccccc4)o3)cc2)cc1 59.5%
CCOc1cc(C(=O)N2CCc3cc(OC)c(OC)cc3C2)ccc1OC(F)F 77.3%
Cn1c(-c2ccco2)nc2cc3ccccc3cc21 54.3%
Fc1ccc2[nH]c3c(N4CCN(Cc5ccc6c(c5)OCO6)CC4)ncnc3c2c1 83.3%
COc1ccc(Nc2cc(C)nc(-n3nc(C)cc3C)n2)cc1 53.7%

inhibition, inactive:
CC(C)(C)n1nc2c(c1NC(=O)c1ccc(S(=O)(=O)N3CCCC3)cc1)CS(=O)C2 (stereo not given) 6.6%
O=C(CSCc1cccs1)N1CCCC1 -60.5%
COc1ccc(OCc2ccc(-c3nc4ccccc4c(=O)n3N)o2)cc1 -59%
O=C(Nc1cccc(Cl)c1)OCc1ccccn1 -33.6%
COc1cccc(CN2C(=O)CCC2(C)C(=O)NC2CCCCCC2)c1 (stereo not given) -6.9%
CC(C)(C)NC(=O)Cn1nnc(-c2ccccc2Cl)n1 -50%
Cc1ccc(-n2c(SCC(=O)Nc3ccc4c(c3)OCO4)nnc2-c2ccoc2C)cc1 1%
COc1ccc(N2CC(C)Cn3c2nc2c3c(=O)n(Cc3ccccc3F)c(=O)n2C)c(OC)c1 (stereo not given) -2.3%
O=C(Nc1ccccc1F)c1cc(S(=O)(=O)N2CCCCC2)cs1 4.9%
O=C(CN1C(=O)COc2ccccc21)NCCN1CCc2ccccc2C1 1.3%
CC(Oc1ccc(Cl)cc1)C(=O)Nc1ncccn1 (stereo not given) 16%
COc1cc(Cl)c(C)cc1NC(=O)CSc1nnc(-c2cccnc2)n1Cc1ccco1 -10.6%
Cn1c(=O)c2c(nc(SCCNS(=O)(=O)c3ccccc3)n2C)n(C)c1=O 13.3%
C[N+]1(CCNC(=O)/C=N/O)CCCCC1 3.2%
CCOC(=O)CCC(=O)OCC(=O)NC(C)C1CC2CCC1C2 (stereo not given) 0.5%
COc1ccc(CCNC(=O)CN2CCC(n3nnc4cc(F)ccc43)CC2)cc1OC -4.4%
O=C(NCc1cn2ccsc2n1)Nc1ccc(Cl)cc1 1.7%
Cc1cnc(NC(=O)CSc2nnc(-c3ccccc3)n2Cc2ccccc2)s1 13.7%
CCOc1cc(C(=S)N2CCOCC2)ccc1O 3.9%
Cc1cc(NC(=O)CCC(=O)N(c2ccccc2)C(C(=O)NC2CCCC2)c2ccncc2)no1 (stereo not given) -9.4%
Cc1ccc(Cc2nc(-c3cccc(C)c3)no2)cc1 -53.9%
Cc1ccc(C(=O)Nc2nnc(-c3cccs3)s2)cc1C -80.9%
CC(C)Cc1cc(C(=O)NCCc2ccccc2)no1 -80.7%
COc1ccc(N2CCN(CCNC(=O)CCN3C(=O)COc4ccccc43)CC2)cc1 11.5%
COc1ccc(NC(=O)Nc2cccc3cccnc23)cc1 -65.5%
O=C(CS(=O)(=O)c1cn(Cc2cccc(F)c2)c2ccccc12)N1CCCCC1 -5.4%
CCCNC(=O)C1CC(=O)N(c2ccc(OCC(=O)Nc3cccc(C)c3C)cc2)C1 (stereo not given) -1%
Cc1cc(NC(=O)c2cc(-c3cccs3)on2)nn1Cc1ccc(Cl)cc1 2.7%
CCC(C(=O)NC1CCCC1)N(C(=O)c1snc(C(N)=O)c1N)c1ccc2c(c1)OCCO2 (stereo not given) -2.2%
Cc1csc(NC(=O)C2CCCN2C(=O)OCC(C)C)n1 (stereo not given) 5.9%
N#Cc1ccc(OCCN2C(=O)NC3(CCSC3)C2=O)cc1 (stereo not given) -12.8%
COCc1[nH]nc2c1C(C1C=CCCC1)C(C#N)=C(N)O2 (stereo not given) -8%
O=C(Nc1ccc(Cl)cc1)c1ccsn1 -73.5%
CC(=O)OC(C(=O)NCCc1ccccc1)c1cccnc1 (stereo not given) 4.1%
CC(C)CNC(=O)c1cc(-c2ccc(Br)cc2)on1 -52.5%
CS(=O)(=O)c1ccc2nc(NC(=O)CN3CCCCCC3)sc2c1 3.7%
CN(c1ccc(C(=O)NCCC2=CCCCC2)cc1)S(C)(=O)=O -55.4%
CCOC(=O)N1CCC(Nc2c(NCCN3CCN(c4cccc(Cl)c4)CC3)c(=O)c2=O)CC1 -1.7%
O=C(NCc1ccccn1)Nc1ccc(F)cc1 -14.7%
O=S(=O)(Nc1ccc2nc(-c3ccco3)[nH]c2c1)c1ccccc1 -53.5%
CCc1nnc(NC(=O)c2cccs2)s1 -50%
CCN(c1ccccc1)S(=O)(=O)c1ccc(N)cc1 -8.5%
Cc1ccc(N2C(=O)c3ccccc3C2(O)c2ncc[nH]2)cc1 (stereo not given) -6.1%
CCCC(CCC(=O)OC)(C(=O)OCC)c1csc(N)n1 (stereo not given) -13.3%
O=C(CN1CCN(c2ccccn2)CC1)NCc1cccs1 -7.1%
O=C(c1cccc(C(=O)N2CCN(c3ccc(F)cc3)CC2)c1)N1CCN(c2ccc(F)cc2)CC1 6.4%
O=C(COc1ccc(Cl)cc1)Nc1ccccc1CO -29%
CCCC(=O)C1=C(N(C)c2ccccc2)CC(C)(C)C(C(=O)OC)C1=O (stereo not given) -2.3%
COC(=O)Cn1cc(C(=O)c2cccs2)c2ccccc21 2.8%
CCOC(=O)N1CCN(CC(=O)Nc2cc(C)nn2-c2nc3ccccc3s2)CC1 -0.5%
CCC(=O)Nc1ccc2c(c1)nc(CCN1CCN(C)CC1)n2C 2.6%
C=CCNC(=O)CCCOc1cccc(C)c1 -11.2%
CC(C)C(c1nnnn1Cc1ccccc1)N1CCC(C(N)=O)CC1 (stereo not given) 7.4%
Nc1ncc(-c2cc3ccccc3oc2=O)s1 -79.3%
CCOc1cccc(C(=O)Nc2cccnc2)c1 -6.7%
O=C(c1cccs1)N1CCN(C(=O)N2CCOCC2)CC1 -0.9%
CCOC(=O)N1CCN(C(=O)C2CCCN(c3ncnc4c3sc3cccc(F)c34)C2)CC1 (stereo not given) 2.8%
COc1ccc(-c2noc(-c3cccc(OC)c3OC)n2)cc1OC -100%
Cc1noc(COc2ccccc2OCC(O)CNC(C)(C)C)n1 (stereo not given) 0.5%
Cn1c(=O)c2c(nc(SCC(=O)Nc3ccccc3N3CCCCC3)n2C)n(C)c1=O -2.8%
